# Test results taken from ChEMBL document CHEMBL1961873, “Compounds: GSK PKIS; Assays: Nanosyn kinase panel” (2012).
# Legend:
# [1] = molecular target: Sphingosine kinase 1 (Homo sapiens) (UniProt Q9NYA1); conditions: at 1 µM;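 also: mean SPHK1 inhibition value reported from the GSK PKIS kinase panel screen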
# [2] = molecular target: T1, Sphingosine kinase 2 (Homo sapiens) (UniProt Q9NRA0); conditions: at 0.1 µM
# T1 sequence (whole entry): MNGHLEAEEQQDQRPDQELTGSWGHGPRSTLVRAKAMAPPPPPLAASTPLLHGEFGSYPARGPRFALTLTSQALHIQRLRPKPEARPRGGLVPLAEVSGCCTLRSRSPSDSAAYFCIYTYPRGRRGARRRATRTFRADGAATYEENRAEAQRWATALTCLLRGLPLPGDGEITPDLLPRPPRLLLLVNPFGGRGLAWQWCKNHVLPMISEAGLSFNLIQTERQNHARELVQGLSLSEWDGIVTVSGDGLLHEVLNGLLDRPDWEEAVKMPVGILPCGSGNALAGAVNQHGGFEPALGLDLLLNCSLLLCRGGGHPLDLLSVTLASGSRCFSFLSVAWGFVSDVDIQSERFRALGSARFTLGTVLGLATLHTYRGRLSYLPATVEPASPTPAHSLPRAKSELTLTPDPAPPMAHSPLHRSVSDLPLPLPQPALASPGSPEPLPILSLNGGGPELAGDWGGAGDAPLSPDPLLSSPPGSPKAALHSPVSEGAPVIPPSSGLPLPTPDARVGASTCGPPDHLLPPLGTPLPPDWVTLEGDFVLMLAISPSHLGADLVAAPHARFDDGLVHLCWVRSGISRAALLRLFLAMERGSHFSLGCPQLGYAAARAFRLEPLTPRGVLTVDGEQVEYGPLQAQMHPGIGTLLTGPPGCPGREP
# [3] = molecular target: T1, Sphingosine kinase 2 (Homo sapiens); conditions: at 1 µM
# [4] = molecular target: Casein kinase II subunit alpha (Homo sapiens) (UniProt P68400); conditions: at 0.1 µM
# Casein kinase II subunit alpha (Homo sapiens), sequence (P68400 whole entry, looked up): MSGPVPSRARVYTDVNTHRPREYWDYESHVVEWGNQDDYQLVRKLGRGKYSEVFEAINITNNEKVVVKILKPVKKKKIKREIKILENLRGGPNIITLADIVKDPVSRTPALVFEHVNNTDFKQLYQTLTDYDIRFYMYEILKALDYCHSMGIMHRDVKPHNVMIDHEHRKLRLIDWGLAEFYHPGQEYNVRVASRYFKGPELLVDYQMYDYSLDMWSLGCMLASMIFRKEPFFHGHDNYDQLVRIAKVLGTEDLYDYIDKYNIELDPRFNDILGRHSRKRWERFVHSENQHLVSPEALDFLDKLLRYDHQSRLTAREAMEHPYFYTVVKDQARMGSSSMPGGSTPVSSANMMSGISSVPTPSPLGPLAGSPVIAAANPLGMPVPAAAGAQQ
# [5] = molecular target: Casein kinase II subunit alpha (Homo sapiens) (UniProt P68400); conditions: at 1 µM
# [6] = molecular target: T2, Inhibitor of nuclear factor kappa-B kinase subunit alpha (Homo sapiens) (UniProt O15111); conditions: at 0.1 µM
# T2 sequence (whole entry): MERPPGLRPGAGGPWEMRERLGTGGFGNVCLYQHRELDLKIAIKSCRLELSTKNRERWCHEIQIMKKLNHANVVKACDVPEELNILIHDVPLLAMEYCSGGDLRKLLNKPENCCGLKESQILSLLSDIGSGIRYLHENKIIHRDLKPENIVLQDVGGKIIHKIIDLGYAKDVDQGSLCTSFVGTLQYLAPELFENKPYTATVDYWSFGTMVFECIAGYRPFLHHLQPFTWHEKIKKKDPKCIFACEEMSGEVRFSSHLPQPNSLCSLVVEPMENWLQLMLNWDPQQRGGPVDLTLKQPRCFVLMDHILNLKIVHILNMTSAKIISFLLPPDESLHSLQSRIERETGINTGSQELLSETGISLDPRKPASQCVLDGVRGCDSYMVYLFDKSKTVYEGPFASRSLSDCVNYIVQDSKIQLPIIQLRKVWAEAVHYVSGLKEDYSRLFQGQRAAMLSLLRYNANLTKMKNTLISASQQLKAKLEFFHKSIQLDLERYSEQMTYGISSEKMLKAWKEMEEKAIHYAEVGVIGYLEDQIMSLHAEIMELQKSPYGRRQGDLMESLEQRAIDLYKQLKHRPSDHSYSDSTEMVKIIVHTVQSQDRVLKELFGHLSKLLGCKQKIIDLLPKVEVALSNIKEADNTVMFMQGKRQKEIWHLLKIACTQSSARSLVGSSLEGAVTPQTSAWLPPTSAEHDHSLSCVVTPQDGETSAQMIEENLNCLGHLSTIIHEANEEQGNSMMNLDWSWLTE
# [7] = molecular target: T2, Inhibitor of nuclear factor kappa-B kinase subunit alpha (Homo sapiens); conditions: at 1 µM
# [8] = molecular target: T3, Inhibitor of nuclear factor kappa-B kinase subunit beta (Homo sapiens) (UniProt O14920); conditions: at 0.1 µM
# T3 sequence (whole entry): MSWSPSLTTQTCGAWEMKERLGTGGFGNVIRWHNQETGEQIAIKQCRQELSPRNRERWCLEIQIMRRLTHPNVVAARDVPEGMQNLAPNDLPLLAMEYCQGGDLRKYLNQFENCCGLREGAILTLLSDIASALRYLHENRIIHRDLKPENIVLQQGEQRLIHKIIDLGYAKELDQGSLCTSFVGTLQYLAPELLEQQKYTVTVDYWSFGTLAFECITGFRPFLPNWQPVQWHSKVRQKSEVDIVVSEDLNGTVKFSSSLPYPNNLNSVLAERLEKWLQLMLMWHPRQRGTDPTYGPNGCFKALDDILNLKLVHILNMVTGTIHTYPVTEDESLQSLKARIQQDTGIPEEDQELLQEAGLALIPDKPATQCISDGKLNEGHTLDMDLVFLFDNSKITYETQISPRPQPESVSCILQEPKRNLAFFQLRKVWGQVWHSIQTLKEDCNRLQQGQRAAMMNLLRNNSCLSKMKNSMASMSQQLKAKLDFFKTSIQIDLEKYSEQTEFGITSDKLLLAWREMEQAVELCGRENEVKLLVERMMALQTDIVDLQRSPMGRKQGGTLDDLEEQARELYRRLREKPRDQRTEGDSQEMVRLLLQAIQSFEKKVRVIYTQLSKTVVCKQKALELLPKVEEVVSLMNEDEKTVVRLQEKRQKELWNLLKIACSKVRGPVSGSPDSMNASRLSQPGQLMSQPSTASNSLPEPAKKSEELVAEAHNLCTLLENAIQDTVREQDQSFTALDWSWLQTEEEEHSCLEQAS
# [9] = molecular target: T3, Inhibitor of nuclear factor kappa-B kinase subunit beta (Homo sapiens); conditions: at 1 µM
# [10] = molecular target: T4, Inhibitor of nuclear factor kappa-B kinase subunit epsilon (Homo sapiens) (UniProt Q14164); conditions: at 0.1 µM
# T4 sequence (whole entry): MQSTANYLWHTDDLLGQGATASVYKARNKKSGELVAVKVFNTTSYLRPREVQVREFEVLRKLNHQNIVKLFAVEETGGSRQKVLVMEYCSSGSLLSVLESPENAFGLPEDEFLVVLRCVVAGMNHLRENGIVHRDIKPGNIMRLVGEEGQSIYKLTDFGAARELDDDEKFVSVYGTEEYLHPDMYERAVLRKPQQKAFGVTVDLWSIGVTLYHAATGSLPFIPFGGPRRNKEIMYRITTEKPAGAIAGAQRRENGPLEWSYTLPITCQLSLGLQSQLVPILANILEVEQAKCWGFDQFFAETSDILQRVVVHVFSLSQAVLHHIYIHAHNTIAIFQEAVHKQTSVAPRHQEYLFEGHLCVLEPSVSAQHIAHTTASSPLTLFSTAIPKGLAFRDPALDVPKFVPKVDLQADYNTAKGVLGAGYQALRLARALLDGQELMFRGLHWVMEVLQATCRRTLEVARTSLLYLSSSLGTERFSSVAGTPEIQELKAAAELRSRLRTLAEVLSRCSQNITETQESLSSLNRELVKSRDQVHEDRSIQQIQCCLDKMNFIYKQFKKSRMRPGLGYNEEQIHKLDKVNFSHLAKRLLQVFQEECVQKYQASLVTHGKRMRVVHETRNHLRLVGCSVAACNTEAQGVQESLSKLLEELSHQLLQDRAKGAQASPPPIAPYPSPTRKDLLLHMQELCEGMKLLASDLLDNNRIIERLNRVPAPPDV
# [11] = molecular target: T4, Inhibitor of nuclear factor kappa-B kinase subunit epsilon (Homo sapiens); conditions: at 1 µM
# [12] = molecular target: T5, Serine/threonine-protein kinase Nek1 (Homo sapiens) (UniProt Q96PY6); conditions: at 0.1 µM
# T5 sequence (whole entry): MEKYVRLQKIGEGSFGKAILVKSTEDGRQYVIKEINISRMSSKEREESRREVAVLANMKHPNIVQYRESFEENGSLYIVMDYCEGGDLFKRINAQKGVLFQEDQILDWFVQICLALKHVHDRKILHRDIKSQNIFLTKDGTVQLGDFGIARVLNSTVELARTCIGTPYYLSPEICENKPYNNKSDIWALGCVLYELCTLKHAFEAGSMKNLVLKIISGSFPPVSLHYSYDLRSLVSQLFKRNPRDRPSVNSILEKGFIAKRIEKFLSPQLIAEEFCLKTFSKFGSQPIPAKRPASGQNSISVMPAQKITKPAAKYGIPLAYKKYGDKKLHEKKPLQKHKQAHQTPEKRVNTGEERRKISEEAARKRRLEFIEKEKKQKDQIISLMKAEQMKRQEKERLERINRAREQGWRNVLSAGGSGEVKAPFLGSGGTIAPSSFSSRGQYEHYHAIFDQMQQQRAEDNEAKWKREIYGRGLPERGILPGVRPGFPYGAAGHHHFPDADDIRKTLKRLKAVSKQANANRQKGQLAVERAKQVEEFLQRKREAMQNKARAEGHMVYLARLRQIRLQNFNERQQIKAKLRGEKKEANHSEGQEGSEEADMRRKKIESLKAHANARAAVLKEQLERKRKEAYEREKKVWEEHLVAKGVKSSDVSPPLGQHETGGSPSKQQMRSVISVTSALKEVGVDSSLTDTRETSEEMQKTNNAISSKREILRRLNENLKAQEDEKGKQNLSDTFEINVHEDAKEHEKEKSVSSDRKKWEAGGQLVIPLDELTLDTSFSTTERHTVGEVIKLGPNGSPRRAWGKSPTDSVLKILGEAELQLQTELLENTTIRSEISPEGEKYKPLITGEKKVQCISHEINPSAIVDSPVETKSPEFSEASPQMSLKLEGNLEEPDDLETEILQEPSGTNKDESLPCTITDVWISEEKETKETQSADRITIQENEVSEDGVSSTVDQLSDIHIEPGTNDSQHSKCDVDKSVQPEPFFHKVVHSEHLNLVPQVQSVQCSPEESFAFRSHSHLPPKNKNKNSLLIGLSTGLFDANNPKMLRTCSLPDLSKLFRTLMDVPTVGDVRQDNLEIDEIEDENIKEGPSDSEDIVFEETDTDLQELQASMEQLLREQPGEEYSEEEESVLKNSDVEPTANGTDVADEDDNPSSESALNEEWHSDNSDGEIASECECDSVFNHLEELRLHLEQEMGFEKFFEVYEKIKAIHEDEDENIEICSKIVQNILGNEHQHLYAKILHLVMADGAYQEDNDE
# [13] = molecular target: T5, Serine/threonine-protein kinase Nek1 (Homo sapiens); conditions: at 1 µM
# [14] = molecular target: T6, Serine/threonine-protein kinase Nek2 (Homo sapiens) (UniProt P51955); conditions: at 0.1 µM
# T6 sequence (whole entry): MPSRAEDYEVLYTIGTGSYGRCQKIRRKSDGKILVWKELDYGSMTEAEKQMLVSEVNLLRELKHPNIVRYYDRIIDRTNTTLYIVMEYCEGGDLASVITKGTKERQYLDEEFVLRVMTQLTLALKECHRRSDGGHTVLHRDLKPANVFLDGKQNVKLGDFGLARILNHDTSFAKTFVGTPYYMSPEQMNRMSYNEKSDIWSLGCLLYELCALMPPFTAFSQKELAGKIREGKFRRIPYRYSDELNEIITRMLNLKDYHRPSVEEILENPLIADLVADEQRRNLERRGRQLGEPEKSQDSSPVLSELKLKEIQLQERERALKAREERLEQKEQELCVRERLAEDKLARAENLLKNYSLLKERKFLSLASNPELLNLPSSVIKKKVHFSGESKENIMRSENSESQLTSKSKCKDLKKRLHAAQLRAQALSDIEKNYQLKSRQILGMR
# [15] = molecular target: T6, Serine/threonine-protein kinase Nek2 (Homo sapiens); conditions: at 1 µM
# [16] = molecular target: Serine/threonine-protein kinase Nek6 (Homo sapiens) (UniProt Q9HC98); conditions: at 0.1 µM
# Serine/threonine-protein kinase Nek6 (Homo sapiens), sequence (Q9HC98 whole entry): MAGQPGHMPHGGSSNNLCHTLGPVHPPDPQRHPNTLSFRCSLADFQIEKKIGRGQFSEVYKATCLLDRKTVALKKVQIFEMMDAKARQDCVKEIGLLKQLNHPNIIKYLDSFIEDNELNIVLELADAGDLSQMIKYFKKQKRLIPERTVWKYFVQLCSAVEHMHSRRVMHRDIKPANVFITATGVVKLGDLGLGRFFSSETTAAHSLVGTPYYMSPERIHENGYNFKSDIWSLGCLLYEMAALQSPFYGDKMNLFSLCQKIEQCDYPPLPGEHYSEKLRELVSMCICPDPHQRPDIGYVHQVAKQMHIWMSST
# [17] = molecular target: Serine/threonine-protein kinase Nek6 (Homo sapiens) (UniProt Q9HC98); conditions: at 1 µM
# [18] = molecular target: Serine/threonine-protein kinase Nek7 (Homo sapiens) (UniProt Q8TDX7); conditions: at 0.1 µM
# Serine/threonine-protein kinase Nek7 (Homo sapiens), sequence (Q8TDX7 whole entry, looked up): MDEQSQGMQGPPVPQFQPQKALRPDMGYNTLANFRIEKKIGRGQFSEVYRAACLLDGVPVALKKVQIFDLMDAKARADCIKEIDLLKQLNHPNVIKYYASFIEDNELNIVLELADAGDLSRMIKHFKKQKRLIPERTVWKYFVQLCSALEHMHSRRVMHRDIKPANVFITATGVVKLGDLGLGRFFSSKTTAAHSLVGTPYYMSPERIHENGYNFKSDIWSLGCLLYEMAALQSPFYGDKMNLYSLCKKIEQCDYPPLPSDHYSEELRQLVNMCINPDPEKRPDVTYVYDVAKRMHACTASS
# [19] = molecular target: Serine/threonine-protein kinase Nek7 (Homo sapiens) (UniProt Q8TDX7); conditions: at 1 µM
# [20] = molecular target: T7, Serine/threonine-protein kinase Nek9 (Homo sapiens) (UniProt Q8TD19); conditions: at 0.1 µM;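 also: reported value is the mean percent inhibition of NEK9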
# T7 sequence (whole entry): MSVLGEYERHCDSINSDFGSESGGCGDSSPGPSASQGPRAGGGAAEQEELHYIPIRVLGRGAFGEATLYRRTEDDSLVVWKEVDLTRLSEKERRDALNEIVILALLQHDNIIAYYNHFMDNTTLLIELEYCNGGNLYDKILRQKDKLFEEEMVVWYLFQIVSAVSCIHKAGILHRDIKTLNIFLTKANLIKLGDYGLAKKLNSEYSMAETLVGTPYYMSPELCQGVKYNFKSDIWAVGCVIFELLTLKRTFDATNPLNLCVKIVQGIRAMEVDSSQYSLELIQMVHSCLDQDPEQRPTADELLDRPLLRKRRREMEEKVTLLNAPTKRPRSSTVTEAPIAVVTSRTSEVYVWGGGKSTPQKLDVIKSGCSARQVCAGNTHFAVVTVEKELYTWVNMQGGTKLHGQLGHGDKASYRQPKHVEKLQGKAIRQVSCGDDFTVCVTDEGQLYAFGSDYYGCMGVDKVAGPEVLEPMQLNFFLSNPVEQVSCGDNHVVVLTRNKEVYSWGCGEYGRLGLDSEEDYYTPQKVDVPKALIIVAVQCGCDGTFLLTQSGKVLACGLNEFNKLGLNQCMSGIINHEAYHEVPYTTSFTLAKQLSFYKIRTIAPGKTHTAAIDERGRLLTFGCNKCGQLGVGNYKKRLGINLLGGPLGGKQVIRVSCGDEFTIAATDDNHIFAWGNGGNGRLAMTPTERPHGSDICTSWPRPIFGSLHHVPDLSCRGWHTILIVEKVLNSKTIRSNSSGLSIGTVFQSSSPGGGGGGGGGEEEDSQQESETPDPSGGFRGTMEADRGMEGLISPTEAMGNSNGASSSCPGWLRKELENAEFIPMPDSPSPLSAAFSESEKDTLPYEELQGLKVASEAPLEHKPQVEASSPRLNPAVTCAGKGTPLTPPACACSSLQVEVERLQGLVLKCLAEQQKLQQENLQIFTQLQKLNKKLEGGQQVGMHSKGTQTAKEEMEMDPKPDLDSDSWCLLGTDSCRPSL
# Sphingosine kinase 1 (Homo sapiens), sequence (Q9NYA1 whole entry): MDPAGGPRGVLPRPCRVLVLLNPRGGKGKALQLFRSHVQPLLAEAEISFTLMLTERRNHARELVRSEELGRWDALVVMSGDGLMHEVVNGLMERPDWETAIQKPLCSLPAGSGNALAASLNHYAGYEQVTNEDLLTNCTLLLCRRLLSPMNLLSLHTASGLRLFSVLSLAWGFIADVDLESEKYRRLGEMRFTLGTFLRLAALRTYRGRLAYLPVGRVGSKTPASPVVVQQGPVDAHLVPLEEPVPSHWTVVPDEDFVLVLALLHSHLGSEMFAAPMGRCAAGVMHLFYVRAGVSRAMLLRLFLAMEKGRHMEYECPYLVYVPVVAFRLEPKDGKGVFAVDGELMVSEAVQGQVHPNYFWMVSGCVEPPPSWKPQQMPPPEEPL
smiles,measurement,setting,value
NCc1ccc(-c2nc(-c3ccc(Cl)c(O)c3)c(-c3ccncc3)[nH]2)cc1,inhibition,[1],-0.71%
same,inhibition,[2],-0.06%
same,inhibition,[3],0%
same,inhibition,[4],0.86%
same,inhibition,[5],1.53%
same,inhibition,[6],3.45%
same,inhibition,[7],-3.91%
same,inhibition,[8],1.08%
same,inhibition,[9],0.02%
same,inhibition,[10],1.2%
same,inhibition,[11],-0.03%
same,inhibition,[12],0.3%
same,inhibition,[13],1.09%
same,inhibition,[14],-2.48%
same,inhibition,[15],0.73%
same,inhibition,[16],-0.93%
same,inhibition,[17],-1.57%
same,inhibition,[18],1.75%
same,inhibition,[19],1.7%
same,inhibition,[20],7.64%
